# From PubChem BioAssay AID2716 (Broad Institute, 2010)
# In all, about 320,000 compounds went through this assay and about 3,300 (1%) were called active. The list comes from a sample in which actives are over-represented; it also holds similar structures and randomly drawn compounds. A number with no mark means an inactive call.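 How the source made its calls: active means every valid replicate shows activation above 250% relative to neutral control wells; inactive means the rest, any valid replicate at or below 250%.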
# Assay: yeast Mot1-301 growth rescue at high temperature, primary screen, SUMOylation pathway inhibitor project, S. cerevisiae, ATP luminescence, 38.5C (AID 2716);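 further: OY570 slx delta 5 strain wells were the positive control but not used for scaling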
# Conditions: S. cerevisiae Mot1-301 growth rescue, at 18.8 µM, stronger effect = higher value, percent above DMSO median, 100 means doubled
row,Structure (SMILES),growth rescue
1,Cc1cccc(NC(=O)CN2CCN(C(=O)C3CCN(C(=O)/C=C/c4ccccc4)CC3)CC2)c1C,-7.86%
2,CCOCCCNCc1ccc(OCc2ccc(F)cc2)c(OC)c1,445% (active)
3,CC(=O)N1CCN(S(=O)(=O)c2c(F)cc(F)c(Cl)c2F)CC1,9.01%
4,CC1(c2ccccc2)NC(=O)N(CC(=O)Nc2cc(Cl)ccc2N2CCOCC2)C1=O (centres undefined),268%
5,O=C(OC1CCCCC1=O)c1cccc(S(=O)(=O)NCc2ccccc2)c1 (centres undefined),12.9%
6,O=[N+]([O-])/C=C/c1ccc2c(ccn2Cc2ccccc2)c1,436% (active)
7,COc1ccc(C)cc1N(C(=O)Cn1nnc(-c2ccc(C)o2)n1)C(C(=O)NC1CCCC1)c1ccncc1 (centres undefined),-11.2%
8,COc1ccc(CCC(=O)c2ccc(OC)cc2)cc1,34.5%
9,CCOC(=O)C1CCN(C(=O)c2cccc(S(=O)(=O)N(CC)c3ccccc3)c2)CC1,-7.37%
10,COc1ccc(Cc2nnc(SCC(=O)Nc3ccc(C)c(Cl)c3)[nH]c2=O)cc1,60.7%
11,CCCSc1nc2c(c(=O)n(C)c(=O)n2C)n1Cc1ccc(C)cc1,-26.2%
12,O=C(COc1ccc(Cl)cc1)NCc1nnc(SCC(=O)NCC2CCCO2)o1 (centres undefined),1.67%
13,CCOc1cnc(-c2c(-c3ccccc3Cl)noc2C)o1,675% (active)
14,COc1cc(C(=O)OCC(=O)NC(C)CCc2ccccc2)cc(OC)c1OC (centres undefined),788% (active)
15,CC1Sc2ccc(C(=O)NCc3ccccc3Cl)cc2NC1=O (centres undefined),-10.2%
16,CCOc1cc(/C=N/NC(=O)c2cc(-c3ccccc3)nc3ccccc23)ccc1O,15.1%
17,O=C(NCCc1nnc2ccc(SCC(=O)N3CCOCC3)nn12)c1ccccc1,-18.2%
18,Fc1ccccc1-c1cc2cc3c(cc2cn1)OCO3,579% (active)
19,CC(C)(C)c1cc(C(=O)NN)n(Cc2ccc(Cl)cc2Cl)n1,207%
20,Cc1cc(=O)n2nc(N3CCCC(C(=O)NCc4ccc(Cl)cc4)C3)sc2n1 (centres undefined),7.79%

row,Structure (SMILES),growth rescue
1,CCn1c(SCC(=O)Nc2ccc(S(=O)(=O)Nc3onc(C)c3C)cc2)nnc1-c1ccccc1,8.66%
2,COc1cccc(C(CC(=O)NCCN2CCOCC2)NS(=O)(=O)c2ccc(C)cc2)c1OC (centres undefined),-1.44%
3,COc1ccc(OC)c2c(N)c(C#N)c(C(F)(F)C(F)(F)F)nc12,790% (active)
4,COC(=O)c1ccc(CSc2ccc3nnc(-c4ccccc4)n3n2)o1,-8.47%
5,Cc1cc(C)c2c(Cn3ccnc3)cc(=O)oc2c1,620% (active)
6,CN(c1ccccc1)S(=O)(=O)c1ccc(C(=O)N2CCN(c3ccccc3Cl)CC2)cc1,19.5%
7,COc1ccccc1N1CCN(/N=C/c2ccc(O)cc2O)CC1,115%
8,CCN1CCN(C(=O)N(Cc2ccc(Cl)cc2)S(=O)(=O)c2ccc(C)cc2)CC1,2.05%
9,O=C(CN1C(=O)/C(=C/c2ccccc2F)Sc2ccccc21)NCc1cccnc1,-3.97%
10,CCNc1nc(N)nc(-c2cc(Cl)ccc2OC)n1,263% (active)
11,O=C(O)CC(CC(=O)N1CCOCC1)c1ccccc1 (centres undefined),-13.1%
12,O=C(Nc1ccccc1N1CCCC1)c1ccc2ccccc2c1,-24.5%
13,CC(C)c1cc(C(=O)N/N=C/C(Br)=C/c2ccccc2)n[nH]1,457% (active)
14,COc1cccc(-n2c(SCC(=O)NC3CCCCC3)nc3n[nH]c(C)c3c2=N)c1,1070% (active)
15,Nc1c(-c2cccc(Cl)c2)cnn1-c1cccc([N+](=O)[O-])c1,0.816%
16,Cc1ccc(SCC(=O)NC(=O)NCc2ccco2)c(C)c1,-8.85%
17,COc1ccc2c(CC(=O)NNC(=O)c3ccccc3F)coc2c1,9.24%
18,COc1ccc(C2CC(=O)Nc3sc(=N)c4c(N)c(C#N)c(N)nc4c32)cc1OC (centres undefined),-31.5%
19,COC(=O)c1ccc(C(NC(=O)OCc2ccccc2)/C(F)=C/[C@@H](C)C(=O)O)cc1 (some centres undefined),-2.48%
20,Cc1ccc(-n2c(SCC(=O)Nc3ccc4c(c3)OCO4)nnc2-c2ccccn2)cc1,-3.71%

row,Structure (SMILES),growth rescue
1,COc1ccc(C(C#N)(CC(=O)O)c2cnccn2)cc1OC (centres undefined),-15.4%
2,C/C(CC(C)C)=N\Oc1nc(C)cc(C)n1,-10.5%
3,CC(C)C(NC(=O)c1c(F)cccc1F)C(=O)NNC(=O)c1ccccc1 (centres undefined),-1.01%
4,CC1(C)Cc2c(sc(NC(=O)C(=O)NCC3CCCO3)c2C(=O)O)CO1 (centres undefined),-46.3%
5,COc1ccc(S(=O)(=O)NC(C)C(=O)Nc2cccc([N+](=O)[O-])c2)cc1 (centres undefined),-16.6%
6,CCOC(=O)C1CCCN(C(=O)c2ccc(C)c(S(=O)(=O)N3CCCCC3)c2)C1 (centres undefined),-5.7%
7,CCOc1ccc(N(CC)S(=O)(=O)c2cccc3nsnc23)cc1,487% (active)
8,Nc1cc(N)nc(SCc2cccc(F)c2)n1,35.9%
9,Cc1c(Cl)c([N+](=O)[O-])nn1CCCC(=O)NC(C)c1ccccc1 (centres undefined),3.65%
10,CCn1c(SCC(=O)N/N=C/C=C/c2ccccc2[N+](=O)[O-])nnc1-c1ccccc1,-1.22%
11,O=C(CP(=O)(c1ccccc1)c1ccccc1)N1CCOCC1,634% (active)
12,CCOC(=O)C1(Cc2cccc(OC)c2)CCCN(C(=O)CCSC)C1 (centres undefined),-10.8%
13,CC(=O)c1ccc(S(=O)(=O)N2CCC(Oc3ccc(-n4cnnn4)cc3)CC2)cc1,-5.14%
14,COC(=O)C1C(=O)CC(C)(O)C(C(=O)OC)C1c1ccc2c(c1)OCO2 (centres undefined),-11.2%
15,CCOc1ccc(CN2CCNC(=O)C2CC(=O)NCCCC2CCCC2)cc1 (centres undefined),3.84%
16,CCCCNC(=O)c1ccccc1NC(=O)c1ccccc1N(C)S(C)(=O)=O,-4.15%
17,COc1ccc(S(=O)(=O)N2CCCCCC2)cc1NC(=O)Cc1ccc(OC)c(OC)c1,-10.8%
18,O=C1CCCN2N=C(SCC(=O)Nc3ccc(Br)cc3)SC2=N1,-5.37%
19,CCOc1ccc(S(=O)(=O)NCCC(=O)N2CCCCCCC2)cc1,10%
